Source: PubChem BioAssay AID1159580 (chemical genetic matrix, 2015)
Among all 5,500 compounds or so, about 2,000 (36%) were called active. Inconclusive results (about 18%) are left out. No stated cut-off is given here; in the data, active means normalized growth mostly below about 0.91 (no sharp cut-off); inconclusive means no clear call, values can overlap the other calls; inactive means mostly above about 0.92. This is one part of the list.

Experiment: chemical genetic growth profiling, strain panel (AID 1159580);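 further: tested at 20 µM; growth read once vehicle control cultures reached saturation at 30 °C; 1 = growth at the plate median or of vehicle wells; lower values mean less growth of the strain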
Conditions: S. cerevisiae deletion strains, growth OD

Measured: normalized growth

O=[N+]([O-])O[C@@H]1CO[C@H]2[C@@H]1OC[C@@H]2O
inactive: locus YHR030C, strain SLT2, active compounds read low 0.983 | locus YHR079C, strain IRE1, active compounds read low 0.991 | locus YJL095W, strain BCK1, active compounds read low 1 | locus YJR066W, strain TOR1, active compounds read low 0.955 | locus YLR113W, strain HOG1, active compounds read low 0.999 | locus YNL183C, strain NPR1, active compounds read low 0.932 | locus YOR231W, strain MKK1, active compounds read low 0.981 | locus YPL256C, strain CLN2, active compounds read low 0.966
